Measured values published in PubChem BioAssay AID1839 (Johns Hopkins Ion Channel Center, 2009).
Screen size: about 2,400 compounds; about 220 (9.2%) were called active.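 Rule for the calls: active = signal change above the mean of dofetilide-free buffer controls plus 3 SD, so a positive margin; inactive = the rest.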 The full list was thinned out, with actives kept by preference.

experiment: thallium signal changes without hERG – cell-based, CHO-K1 parental line, FluxOR thallium flux, counter-screen for hERG block protection project, confirmation (AID 1839); details: CHO-K1 parental cells, FluxOR thallium flux fluorescence; at 10 µM;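 note: compounds applied alone with no dofetilide to cells lacking hERG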

Compound | signal change vs control minus 3*SD hit threshold (margin above threshold, higher = more increase)
S=c1nc[nH]c2c1sc1nc(-c3ccccc3)c3c(c12)CCCC3 | -5.5% (inactive)
COc1cccc(C(=O)NNC(=O)C(=O)Nc2cccc(Cl)c2C)c1 | -6.7% (inactive)
O=C(N/N=C/c1ccc(OC(F)F)cc1)C1=COCCO1 | -28.8% (inactive)
Cc1ccc(C(=O)CC(=O)c2ccccc2C)c(O)c1 | -34% (inactive)
O=c1cc(-c2c(F)c(F)c(F)c(F)c2F)oc2ccccc12 | -13.6% (inactive)
S=c1nc(C2CC2)[nH]c2ccccc12 | -0.5% (inactive)
COc1cc(Cl)c(C)cc1NC(=O)CSc1sc2c(O)cc(=O)[nH]c2c1C#N | -30.6% (inactive)
O=C(NC(=S)Nc1ccccc1Br)c1ccco1 | -14.3% (inactive)
O=c1c2cc(Cl)ccc2[nH]c(=S)n1Cc1cccs1 | -21.6% (inactive)
COc1ccc(C(=O)CC(=O)C(=O)Nc2ccc(Cl)cc2)cc1 | -16.3% (inactive)
O=C(COc1cccc(-n2cnnn2)c1)Nc1ccc([N+](=O)[O-])cc1 | -25.2% (inactive)
O=C(NC(=S)N1CCc2ccccc21)c1ccco1 | -18.3% (inactive)
CCCN(CCC)C(=S)NC(=O)c1ccc(-c2ccccc2)cc1 | 18.5% (active)
CC(=O)NC1C(Oc2ccccc2C)OC(CO)C(O)C1O (centres undefined) | -23.9% (inactive)
Cc1ccccc1NC1=NC(=S)N(c2ccccc2)C12CCCCC2 | -2.6% (inactive)
Cc1[nH]n(-c2ccccc2)c(=O)c1N=Nc1ccc(C(N)=O)cc1 | -43.3% (inactive)
O=C(CN1C(=O)S/C(=C\c2cccs2)C1=O)Nc1ccc(C(=O)O)c(O)c1 | -0.8% (inactive)
O=c1c(O)c(-c2cccs2)oc2ccccc12 | 39.2% (active)
O=c1c2ccccc2nc(-c2ccc(Cl)c(Cl)c2)n1O | 20.1% (active)
C=CCn1c(=S)[nH]c2cc(-c3ccccc3)sc2c1=O | -25.2% (inactive)
CN(C(=O)CSc1ncnc2sc(-c3ccccc3)cc12)C1CCS(=O)(=O)C1 (centres undefined) | 24.3% (active)
C/C(=N\NC(N)=S)c1cccnc1 | -29.6% (inactive)
C=CCN(CC=C)C(=S)NC(=O)Cc1cccc2ccccc12 | -17.1% (inactive)
Cc1ccc(N=Cc2cc(Br)cc(Cl)c2O)cc1 | -4.8% (inactive)
S=c1[nH]cnc2scc(-c3ccccc3)c12 | -3.2% (inactive)

Compound | signal change vs control minus 3*SD hit threshold (margin above threshold, higher = more increase)
O=C(NC(=S)N(CCCCO)C1CCCCC1)c1sc2ccccc2c1Cl | -27.6% (inactive)
O=C(COC(=O)c1cc(Br)ccc1O)Nc1cccnc1Cl | -24.7% (inactive)
COCC(=O)NC1CC2CCC(C1)N2C(=S)Nc1ccccc1C(=O)OC (centres undefined) | -14.6% (inactive)
CCCCC1C2=C(CCCC2=O)OC2=C1C(=O)CCC2 | -34.5% (inactive)
Cc1cccc(NC(=O)CN2C(=O)S/C(=C\c3cccn3-c3cccc(C(=O)O)c3)C2=O)c1 | -27.2% (inactive)
O=c1c(O)c(-c2ccc3c(c2)OCO3)oc2ccccc12 | -10.8% (inactive)
CN(CCc1ccccn1)C(=O)CCC1CCCN(C(=O)c2ccsc2)C1 (centres undefined) | -22.3% (inactive)
O=c1c(O)c(-c2cccs2)oc2ccc(Cl)cc12 | 64.2% (active)
COc1cc(S(=O)(=O)NCC2COCCO2)ccc1-n1cnnn1 (centres undefined) | -28.3% (inactive)
Cc1ccc(C(=C2C3C=CC2C2C(=O)NC(=O)C32)c2ccc(C)cc2)cc1 (centres undefined) | -28.1% (inactive)
O=C(COc1ccc(Cl)cc1)NNC(=O)C(=O)NC1CCCCC1 | -26.3% (inactive)
CCC1CCCCN1C(=S)NC(=O)c1cccs1 (centres undefined) | -31.1% (inactive)
C/C(=N\NC(N)=S)c1ccncc1 | -26.5% (inactive)
C=CCNC(=S)Nc1sc2c(c1C(=O)OCC)CC(C)(CC)OC2 (centres undefined) | -1.5% (inactive)
COc1ccc(/C=C/C(=O)Nc2ccccc2C(=O)O)cc1 | -18.6% (inactive)
Cc1nc(NCc2cccnc2)c2c3c(sc2n1)CC(C)CC3 (centres undefined) | 5.6% (active)
CCOC(=O)Cc1csc(NC(=S)NC(=O)c2ccc(Cl)cc2)n1 | -26.4% (inactive)
S=c1[nH]nc(-c2ccc(Cl)cc2)n1Cc1ccccc1 | -36.8% (inactive)
COc1ccccc1C(=O)NNC(=O)C(=O)Nc1cccc(Cl)c1C | 55.6% (active)
COc1ccc(/C(C)=N/Nc2ccc(C(=O)O)cc2)c(OC)c1 | -36.2% (inactive)
COc1cccc(C(=O)CC(=O)C(=O)Nc2ccc(C)cc2Cl)c1 | -9.2% (inactive)
O=C(NC(=S)N1CCc2ccccc21)c1ccccc1 | -2.8% (inactive)
O=C(O)CSc1nc2ccccc2nc1Cc1ccccc1F | -22.7% (inactive)
CCC1(c2ccc(Cl)cc2)NC(=S)N(c2ccc(C)c(C)c2)N1 (centres undefined) | 40.7% (active)
